Source: PubChem BioAssay AID1851 (National Center for Advancing Translational Sciences (NCATS), 2009)
Among all 16,000 compounds or so, about 5,100 (32%) were called active. Roughly 25% stayed inconclusive and do not appear here. The call rests on the fitted dose curve; in most records, active means well fitted curve in the direction sought with a large enough effect; inconclusive means small, poorly fitted or top-dose-only effect, or effect the other way; inactive means no such curve, though single readings can be large or run the other way. This is one part of the list.

target: Cytochrome P450 3A4 (Homo sapiens) (UniProt P08684); assay: Cytochrome panel assay with activity outcomes; details: recombinant CYP, pro-luciferin dealkylation, luminescence, p450-cyp3a4; series mostly up to 57.1 µM; activity, negative = inhibition: at the top concentration
On the % scale 0 is the no-effect control and ±100 the full control effect.

Sequence of Cytochrome P450 3A4 (Homo sapiens) (P08684 whole entry, looked up): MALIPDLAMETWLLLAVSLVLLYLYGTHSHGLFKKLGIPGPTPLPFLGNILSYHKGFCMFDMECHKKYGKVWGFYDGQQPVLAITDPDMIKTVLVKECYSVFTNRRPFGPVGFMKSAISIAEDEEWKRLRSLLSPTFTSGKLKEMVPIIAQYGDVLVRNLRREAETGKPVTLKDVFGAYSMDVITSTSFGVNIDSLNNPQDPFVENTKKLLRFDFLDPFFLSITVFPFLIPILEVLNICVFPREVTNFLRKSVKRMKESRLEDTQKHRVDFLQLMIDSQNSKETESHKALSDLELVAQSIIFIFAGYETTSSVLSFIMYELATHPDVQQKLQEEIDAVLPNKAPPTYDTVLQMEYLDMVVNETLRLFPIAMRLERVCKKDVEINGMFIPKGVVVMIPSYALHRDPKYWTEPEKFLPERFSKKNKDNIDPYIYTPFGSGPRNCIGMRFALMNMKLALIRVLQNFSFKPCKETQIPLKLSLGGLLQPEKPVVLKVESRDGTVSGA

| Structure (SMILES) | activity, negative = inhibition | AC50 |
| --- | --- | --- |
| O=C(CSc1nc2ccccc2s1)NNC(=S)Nc1ccc(Br)cc1 | – | 2.51 µM (active) |
| CC(C)[C@H](N)c1nnc(SCc2ccc(Cl)cc2)o1 | – | 1.58 µM (active) |
| COCCn1c(=O)c(-c2cc(F)cc(F)c2)nc2cnc(N3CCN(C)CC3)nc21 | -6.67% (inactive) | – |
| CCNc1ncc2nc(-c3ccc(F)cc3)c(=O)n(C[C@H]3CCCO3)c2n1 | -18.2% (inactive) | – |
| O=C(O)[C@@H](O)[C@@H](O)[C@@H](O)[C@@H](O)c1nc2ccccc2s1 | -23.6% [at 11.4 µM] (inactive) | – |
| Cc1ccc(C(=O)Nc2cccc(-c3cnc4ccccc4n3)c2)cc1 | – | 2.24 µM (active) |
| CCN(CC)C(=O)c1sc2[nH]c(=S)n(-c3ccccc3)c(=O)c2c1C | -14.5% (inactive) | – |
| CCNC(=S)NNC(=O)CCn1c2ccccc2c2ccccc21 | – | 4.47 µM (active) |
| C[N+](C)(C)/N=C\c1ccc(O)c(O)c1 | -21.1% [at 11.4 µM] (inactive) | – |
| Cc1cc(N)n2ncc(-c3ccc(Cl)cc3)c2n1 | – | 15.8 µM (active) |
| CN(C)c1ccc(-c2cc(-n3ccnc3)ncn2)cc1 | – | 0.0631 µM (active) |
| CN(C)c1ncc2nc(-c3cccs3)c(=O)n(-c3ccccc3)c2n1 | -3.28% (inactive) | – |
| CS(=O)(=O)N1CCC2(CCCN(c3ncccn3)C2)CC1 | -23.3% (inactive) | – |
| C[C@H]1C2=C3C(CC[C@H]4C(OCc5ccc(F)cc5C(F)(F)F)OC[C@](C)([C@@H]34)N(C(=O)OC(C)(C)C)C2)C(CO)C1CO (stereo partly specified) | – | 15.8 µM (active) |
| CO[C@H]1COC(=O)C/C=C\[C@@H](C)COC(=O)[C@H]2CCCN2C(=O)C/C=C\[C@H]1C | -22.4% [at 11.4 µM] (inactive) | – |
| Nc1nc(Br)c2ccccc2c1-c1ccc(F)cc1 | – | 14.1 µM (active) |
| CCCCOC(=O)CCc1c(C)[nH]c(=O)c(C#N)c1C | -27.2% (inactive) | – |
| COc1ccc(Oc2ncc3nc(C)c(=O)n(C)c3n2)cc1 | – | 25.1 µM (active) |
| Cc1c(Cl)c([N+](=O)[O-])nn1CC(=O)Nc1c(C)n(C)n(-c2ccccc2)c1=O | -28.3% (inactive) | – |
| C=CCSc1nc(C)cc(/C=C\c2ccccc2)c1C#N | – | 4.47 µM (active) |
| FC(F)(F)c1ccccc1-c1nccc(NCCN2CCOCC2)n1 | – | 15.8 µM (active) |
| Cc1ccccc1-n1cnc2cc(NCc3cccs3)ccc21 | – | 5.01 µM (active) |
| COc1cccc(NC(=O)C2c3cc(OC)c(OC)cc3C(=O)N(C)C2c2cccnc2)c1 (stereo unspecified) | – | 12.6 µM (active) |
| CCCC/C=C/C(NC(=O)Oc1cccc(C(F)(F)F)c1)c1ccccc1 (stereo unspecified) | – | 15.8 µM (active) |
| Cn1c(CN2CCOCC2)nnc1SCc1ccccc1 | – | 10 µM (active) |
| CNC(C)c1cc(OC)ccc1OC (stereo unspecified) | -18.8% (inactive) | – |

| Structure (SMILES) | activity, negative = inhibition | AC50 |
| --- | --- | --- |
| O=C1NCCc2c1[nH]c1ccccc21 | 17.8% [at 2.29 µM] (inactive) | – |
| CO[C@H]1C=CO[C@]2(C)Oc3c(C)c(O)c4c(O)c(c5c(c4c3C2=O)NC2(CCN(CC(C)C)CC2)N=5)=NC(=O)C(C)=CC=C[C@@H](C)[C@@H](O)[C@@H](C)[C@@H](O)[C@@H](C)[C@@H](OC(C)=O)[C@@H]1C | -16.2% [at 25.6 µM] (inactive) | – |
| O=S(=O)(O)c1cc(N=Nc2cccc3ccccc23)c(O)c2ncccc12 | -5.6% [at 11.4 µM] (inactive) | – |
| Cc1cc(NC(=O)NC(=O)c2ccc(F)cc2F)n[nH]1 | -13.2% (inactive) | – |
| c1ccc(-c2ccc3c(c2)c2c4n3CCN=C4CCC2)cc1 | -17.2% (inactive) | – |
| O=C(NC1CCCCCC1)c1cccs1 | – | 14.1 µM (active) |
| CCOC(=O)Nc1ccc(C(=O)Oc2ccccc2)c(O)c1 | -6.59% (inactive) | – |
| COc1cccc(Cn2c(=O)cnc3cnc(Oc4cccc(Cl)c4)nc32)c1 | – | 5.01 µM (active) |
| COc1ccc(COC(=O)N/N=C2/C[C@@H](O)[C@@H](O)[C@@H]3[C@@H]4C(=O)N(C(C)(C)C)C(=O)[C@H]4CC[C@@H]23)cc1 | -13.5% [at 11.4 µM] (inactive) | – |
| N[C@@H](Cc1cc(-c2ccc(Cl)cc2Cl)cc(CP(=O)(O)O)c1O)C(=O)O | -5.32% (inactive) | – |
| Cc1cccc(C)c1NC(=O)/C(C#N)=C/c1cccs1 | – | 20 µM (active) |
| CCOC(=O)N/N=C1/C[C@@H](O)[C@@H](O)[C@@H]2[C@@H]3C(=O)N([C@@H](C)c4ccccc4)C(=O)[C@H]3CC[C@@H]12 | -20.9% [at 11.4 µM] (inactive) | – |
| COc1cccc(Nc2ncc3nc(-c4ccc(F)cc4)c(=O)n(CCC#N)c3n2)c1 | – | 3.16 µM (active) |
| C=CC[C@@H]1C=C[C@H](O/N=C\[C@@H](C)[C@H](OCc2ccccc2)C(C)C)[C@H](CO)O1 | – | 3.98 µM (active) |
| Cc1ccc(CS(=O)(=O)CCC(=O)NCCCN2CCCC2)cc1 | – | 28.2 µM (active) |
| COc1ccc(CN(CCC#N)C(=S)NC(=O)c2ccccc2)cc1 | – | 14.1 µM (active) |
| CN1C(=C2C(=O)OC(C)(C)OC2=O)Sc2ccccc21 | -3.54% (inactive) | – |
| CCOc1ccc(C(=O)CCC(=O)O)cc1 | 4.1% (inactive) | – |
| COc1ccc2[nH]cc(CCNc3cc(-c4ccc(C(=O)N(C)C)cc4)ncn3)c2c1 | – | 6.31 µM (active) |
| Cc1nc(-c2cccnc2)sc1C(=O)Nc1ccc(F)cc1F | – | 15.8 µM (active) |
| CN(C)CCC=C1c2ccccc2CCc2ccccc21 | -25.3% (inactive) | – |
| CCN1C(=O)[C@H]2[C@H]3[C@H](O)[C@H](O)C/C(=N/O[C@@H]4O[C@H](COC(C)=O)[C@@H](OC(C)=O)[C@H](OC(C)=O)[C@H]4OC(C)=O)[C@@H]3CC[C@@H]2C1=O | -5.68% [at 11.4 µM] (inactive) | – |
| O=C(NCc1ccco1)c1ccccc1NS(=O)(=O)c1ccc(Br)s1 | -21% [at 2.29 µM] (inactive) | – |
| c1cc(NC2CC2)nc(-c2ccoc2)n1 | – | 5.01 µM (active) |
| Cn1c(=O)c2c(nc(N/N=C\c3ccccc3C(=O)O)n2C)n(C)c1=O | 5.51% [at 11.4 µM] (inactive) | – |
| O=C1CCCC=C1[C@H](O)c1ccc([N+](=O)[O-])cc1 | -12.2% [at 11.4 µM] (inactive) | – |

| Structure (SMILES) | activity, negative = inhibition | AC50 |
| --- | --- | --- |
| CN(C)C(=O)c1ccc(-c2ccc3ncnc(N4CCNCC4)c3c2)cc1 | -29.4% (inactive) | – |
| COCCn1c(=O)c(-c2cccs2)nc2cnc(Oc3ccc(OC)cc3)nc21 | – | 0.794 µM (active) |
| Cn1c(=O)n2n(c1=O)[C@H]1[C@H](O)[C@H]3O[C@H]3C(=O)[C@H]1CC2 | -16.9% [at 11.4 µM] (inactive) | – |
| COc1ccccc1CN1CCC2(CC1)CCN(C(=O)c1cccn1C)CC2 | -7.71% (inactive) | – |
| Cc1ccc(CCN2CC(C(=O)NC3CCCC3)CC2=O)cc1 (stereo unspecified) | – | 15.8 µM (active) |
| O=C(CSc1ccccc1)Nc1ccc(NC(=O)c2ccco2)cc1 | -25.4% (inactive) | – |
| FC(F)(F)c1ccccc1-c1cncnc1NCc1cccnc1 | – | 0.631 µM (active) |
| c1ccc(CNc2ccnc(-c3ccc4c(c3)OCO4)n2)cc1 | – | 0.794 µM (active) |
| CCN1C(=O)C=CC1=O | 3.37% (inactive) | – |
| COc1ccccc1N1CCN(CCCCNS(=O)(=O)c2cccc3c(N(C)C)cccc23)CC1 | – | 2.51 µM (active) |
| NC(=O)Nn1c(CCC(=O)O)ccc1-c1ccc(F)cc1 | -12.8% (inactive) | – |
| Cc1ccc(NC(=S)N2CCN(CCN3C(=O)c4cccc5cccc(c45)C3=O)CC2)cc1 | – | 4.47 µM (active) |
| COc1ccc(/C=N/Nc2snc(SC)c2C#N)cc1OC | – | 8.91 µM (active) |
| CCS(=O)(=O)N1CCC(C(=O)NCCCN2CCCC2)CC1 | -16% (inactive) | – |
| O=C(c1cc2sccc2n1Cc1ccccc1)N1CCN(c2nc3ccccc3s2)CC1 | – | 0.631 µM (active) |
| CC(=O)c1ccc(OC(=O)C2c3ccccc3Oc3ccccc32)cc1 | 10.9% [at 2.29 µM] (inactive) | – |
| O=C(O)[C@@H]1C[C@@H](C(=O)O)N1 | -3.82% (inactive) | – |
| CN(C)c1ccc(-c2nc(N(C)C)c3ccccc3n2)cc1 | – | 12.6 µM (active) |
| COc1ccc2c(CC(=O)NCC3CCC(C(=O)O)CC3)cc(=O)oc2c1 (stereo unspecified) | -1.71% (inactive) | – |
| CCCn1c(-c2ccccc2)nc2c(=O)n(C)c(=O)[nH]c21 | 5.61% (inactive) | – |
| COc1cccc(-c2ccc3ncnc(NCc4ccc(OC)cc4OC)c3c2)c1 | – | 2.51 µM (active) |
| O=[n+]1c2c(n([O-])c3cc(F)c(F)cc31)CCCC2 | 4.83% (inactive) | – |
| COc1ccc(/C=C(\C#N)C(=O)NCC2CCCO2)cc1OC (stereo unspecified) | 13.9% (inactive) | – |
| O=S(=O)(c1ccc(Br)cc1)N1CCN(S(=O)(=O)c2ccc(Br)cc2)CC1 | 0.222% [at 11.4 µM] (inactive) | – |
| FC(F)(F)c1ccccc1-c1ccc2ncnc(NC3CC3)c2c1 | – | 1.58 µM (active) |
| O=c1[nH]c(=S)c2[nH]c(=O)n(-c3ccccc3)c2[nH]1 | -9.23% [at 11.4 µM] (inactive) | – |

| Structure (SMILES) | activity, negative = inhibition | AC50 |
| --- | --- | --- |
| CCn1c(SC)nnc1C1CCN(S(=O)(=O)c2ccc(OC)cc2)CC1 | -23.7% (inactive) | – |
| Cc1ccccc1-c1ccc2ncnc(-n3ccnc3)c2c1 | – | 0.501 µM (active) |
| c1ccc(C2CCC(N3CCC(N4CCCCC4)CC3)CC2)cc1 (stereo unspecified) | -4.19% [at 2.29 µM] (inactive) | – |
| Cn1nc(C(F)(F)F)c(C(=O)Nc2ccc(F)cc2F)c1Sc1ccc(C(F)(F)F)cc1 | – | 12.6 µM (active) |
| Cn1c([N+](=O)[O-])cnc1CN1CCN(CCO)CC1 | -14.7% [at 11.4 µM] (inactive) | – |
| CN(C)c1ccc(-c2cncnc2N(C)Cc2ccco2)cc1 | – | 0.631 µM (active) |
| CCOC(=O)N1CCN(C(=O)CSCc2ccc(Cl)cc2)CC1 | – | 4.47 µM (active) |
| NC(=O)[C@@H]1CCCN1Cc1ccc2c(c1)OCO2 | -37.8% [at 11.4 µM] (inactive) | – |
| Cc1scc(C(=O)NNC(=S)NCC2CCCO2)c1C (stereo unspecified) | -19.7% (inactive) | – |
| Cc1ccc(C(=O)C(OC(=O)CCC(=O)Nc2cccc(C)c2)c2ccccc2)cc1 (stereo unspecified) | – | 25.1 µM (active) |
| O=c1cc(CF)[nH]c(=S)[nH]1 | -8.49% [at 11.4 µM] (inactive) | – |
| COc1ccc(-c2ccc3c(n2)CCCN3C[C@H](O)CN2CCCc3nc(-c4ccc(Br)cc4)ccc32)cc1 | -28.9% [at 11.4 µM] (inactive) | – |
| CN(C)c1ccc(-c2noc(C3CCN(S(=O)(=O)c4cccc(C(=O)O)c4)CC3)n2)cc1 | -21.2% (inactive) | – |
| CC1=C(C(N)=O)C(c2cccs2)n2nc(-c3cccc(Cl)c3)nc2N1 (stereo unspecified) | – | 12.6 µM (active) |
| O=C1C[C@@H](O)[C@@H](O)[C@@H]2[C@H]3C(=O)N(c4ccc(F)cc4F)C(=O)[C@@H]3CC[C@@H]12 | -8.71% [at 11.4 µM] (inactive) | – |
| Nc1ncnc2nc(N3CCN(CCO)CC3)[nH]c12 | -3.68% [at 11.4 µM] (inactive) | – |
| COc1ccc(C(=O)N2CCC[C@@]3(CCN(c4cccc(-c5ccccc5)c4)C3)C2)cc1 | – | 3.16 µM (active) |
| CC(C)(C[C@@]1(C)NC(=O)NC1=O)OCc1ccccc1 | -6.17% [at 11.4 µM] (inactive) | – |
| Cn1c(CNS(=O)(=O)c2ccc(F)cc2)n[nH]c1=S | -10.2% (inactive) | – |
| COc1ccc(/C(C#N)=C/c2c(-c3ccc(Cl)cc3)nc3c(C)cccn23)cc1 | – | 2.82 µM (active) |
| CCOC(=O)NNC1CC(=O)N(c2ccc(OC)cc2)C1=O (stereo unspecified) | -9.66% (inactive) | – |
| CN(C)C(=O)c1ccc(-c2nccc(N(C)Cc3ccco3)n2)cc1 | 20.6% (inactive) | – |
| Cn1c2c(c(=O)n(C)c1=O)CN(CCN1CCNCC1)CN2 | 1.78% (inactive) | – |
